Test results taken from ChEMBL document CHEMBL4513216, “Probing the Open Global Health Chemical Diversity Library for Multistage-Active Starting Points for Next-Generation Antimalarials” (ACS Infect Dis, 2020).
About 8,600 (12%) of roughly 69,000 compounds showed an effect of 50% or more. The full list was thinned out, with strong results kept by preference.

system: Plasmodium berghei; assay: Screen against P. berghei liver stage (PbLuc), transformed with Luciferase, at 10uM; format: functional, HepG2; conditions: tested at 10 uM

In order of rising INHIBITION:
1. COc1cc(Cl)ccc1C(=O)NCC(=O)Nc1nccs1  -176%
2. Cc1c(C(=O)NC2=NCCS2)cnn1-c1ccc(Br)cc1  -156%
3. CN1CCN(C(=O)c2cc(C#N)cs2)c2ccccc2C1  -91.4%
4. O=C(NCCc1cccs1)NC1CCN(c2ncccn2)CC1  -89%
5. CC(C)NC(=O)N1CC[C@H]2[C@H]1CCN2c1ncccn1  -44.2%
6. Cc1cc(C(=O)N2CCCC(n3cncn3)C2)c(C)n1CC1CC1 (stereo unspecified)  -41.6%
7. O=C(c1ccnnc1)N1CCN(Cc2cccnc2)c2ncccc2C1  -39.9%
8. CN(C)c1ccc(C(=O)N2CCCN(Cc3cscn3)CC2)nn1  -31.8%
9. O=C(C1CCOCC1)N1CCc2ncnc(-c3ccccc3)c2CC1  -28.8%
10. Cc1nc(NC2CCN(C(=O)C3CC3)CC2)c2cnn(C)c2n1  -25.2%
11. CN(C)C(=O)N1CC[C@@H](O)[C@@H]1Cc1ccccc1  -14.7%
12. Cc1cc(C2CCC2)nc(N2CCC3(CCCN(C)C3=O)C2)n1 (stereo unspecified)  -14.3%
13. Cc1cc(C(=O)N2CCN(S(C)(=O)=O)[C@@H](C)C2)c(F)cc1F  -14.2%
14. CN1CCN(C[C@@H]2OC[C@H]3CN(Cc4ccsc4)CC[C@H]32)CC1  -13.3%
15. Cc1c(C(C)N)cnn1-c1ccccn1 (stereo unspecified)  -12.1%
16. CC(Cc1ccco1)NC(=O)Nc1cccnc1 (stereo unspecified)  -10.1%
17. O=C(CNC(=O)c1ccccc1Cl)Nc1nccs1  -9.72%
18. CNc1cccc(C2CCN(C(=O)c3cccnc3)CC2)n1  -9.27%
19. CN(C)C(=O)c1cc(-c2ccncc2)[nH]n1  -8.28%
20. N#CC1CCN(C(=O)NCCc2ccc(Cl)s2)CC1  -7.31%
21. O=C(NC1CCCN(c2ncccn2)C1)c1ccoc1 (stereo unspecified)  -6.32%
22. Cc1cccc(CN2CC[C@@H]3[C@@H]2CCN3C(=O)c2cc(C)oc2C)n1  -6.23%
23. Cc1nn(C)c2cn(C(C)C(=O)NCc3cccnc3)nc12 (stereo unspecified)  -2.37%
24. O=C(N1CCCC1)C12CC(CN1Cc1nccs1)C2  -2.03%
25. Cc1nnc(NCc2ccccc2F)c(C#N)c1C  1.35%
26. O=C(COC[C@H]1CC[C@H]2[C@H](CCN2c2ncccn2)O1)N1CCCC1  1.81%
27. Cc1cnc(NCc2ccncc2)nc1-c1cnn(C)c1  2.15%
28. COCCn1/c(=N\C(=O)CN(C)S(C)(=O)=O)sc2cc(OC)ccc21  2.29%
29. CN(Cc1ccco1)C(=O)NC1CCCN(c2ncccn2)C1 (stereo unspecified)  4.865%
30. Cc1c(C(C)N)cnn1-c1cccc2ccccc12 (stereo unspecified)  7.24%
31. CC(C)CC(=O)N1CCC2(CC1)OC(C(N)=O)Cn1ccnc12 (stereo unspecified)  7.7%
32. Cc1ccc2c(n1)N(C)CCN(C(=O)C1CC1)C2  7.84%
33. CN(C)S(=O)(=O)N1C[C@@H]2COC[C@]2(COc2ccccn2)C1  11.5%
34. COCC1Cn2nnc(-c3cnn(C)c3)c2CN1Cc1ccco1 (stereo unspecified)  11.8%
35. Cc1ccc(CCNC(=O)Cn2nc(C)n(Cc3ccccc3)c2=O)o1  13.6%
36. O=C1CCCN1c1cccc(N2CCC(NCCc3cscn3)CC2)c1  14.3%
37. COc1ccc(C(=O)COc2coc(CN3CCSCC3)cc2=O)cc1  15.1%
38. Cn1ncc2c(NCC3CCS(=O)(=O)C3)nc(C3CCCC3)nc21 (stereo unspecified)  15.1%
39. CCC(NC(=O)c1nn(C)cc1C(=O)O)c1ccccc1 (stereo unspecified)  15.9%
40. O=C(CCc1cccnc1)N1CCC(c2cnccn2)CC1  15.9%
41. COc1ccc2c(ccn2CC(=O)Nc2n[nH]c(CC(C)C)n2)c1  16%
42. CCc1nc(NC2CCCN(C(=O)C3CC3)C2)c2cnn(C)c2n1 (stereo unspecified)  16%
43. CSc1nnc(C2CCN(C(=O)N3CCCC3)CC2)n1C  16.185%
44. CS(=O)(=O)CCn1ccc(NC(=O)Cc2cccc(Cl)c2)n1  16.5%
45. Cn1ncc2c(NCC(=O)N3CCNCC3)nc(C(C)(C)C)nc21  16.8%
46. O=C(c1cnc2n1CCN(Cc1ccccc1)C2)N1CCCC1  17.1%
47. CN(C)C(=O)N1CCN(Cc2cnn(C)c2)CC2(CNC(=O)C2)C1 (stereo unspecified)  17.6%
48. O=C(CCn1c(=O)oc2ccccc21)NCC(O)c1ccc(Cl)cc1 (stereo unspecified)  18.2%
49. Cc1nn(C)c2cn(C(C)C(=O)NCc3ccc(F)cc3)nc12 (stereo unspecified)  19.3%
50. CC1CCCN(C(=O)CCc2cccnc2)C1 (stereo unspecified)  20.9%
51. COc1ccccc1CNC(=O)C(C)n1cc2c(n1)c(C)nn2C (stereo unspecified)  21.7%
52. Cc1cnn(C2CN(CC(=O)NCCc3ccsc3)C2)c1  22.3%
53. CC(C)NC(=O)CN(C)C(=O)c1csc(Cc2ccccc2F)n1  23.1%
54. Cc1ccsc1C(=O)N1CC2CC1(C(=O)NCC1CC1)C2  23.5%
55. Cc1ccc(N2CCCC(NCc3cscn3)C2)nn1 (stereo unspecified)  26.8%
56. Cc1cc(NC2CCc3ncnn3C2)n2nc(C(F)(F)F)nc2n1 (stereo unspecified)  26.9%
57. O=C(c1ccc(Cl)cc1)N1CCC(N2CCCCC2=O)CC1  27.5%
58. CCNc1ncc(C)c(-c2cnn(C)c2)n1  27.6%
59. CCOC(=O)CCCNc1nc(C(C)(C)C)nc2c1cnn2C  27.9%
60. CC(C)c1nc(C2CCCN(C(=O)c3ccc(N(C)C)nn3)C2)no1 (stereo unspecified)  30.3%
61. COc1cccc(CC(=O)N2CCC(Cc3nnc(SC)n3C)CC2)c1  31.3%
62. CCNC(=O)CN(CC)C(=O)c1csc(Cc2ccccc2F)n1  32%
63. CCOCC(=O)N1CCc2nc(C)nc(NC(C)C)c2CC1  32.1%
64. Cc1nn(C)c2cn(C(C)C(=O)NCc3ccncc3)nc12 (stereo unspecified)  32.5%
65. Cc1nc(N[C@H]2COC[C@@H]2N2CCCC2)c2cnn(C)c2n1  32.7%
66. Cc1ccc(-c2csc3c(=O)[nH]c(N4CCCC(C(=O)O)C4)nc23)cc1 (stereo unspecified)  32.8%
67. Cn1c(=NC(=O)CSCC(=O)Nc2nccs2)sc2ccccc21  32.8%
68. O=S(=O)(CC1CCCCO1)Nc1cnn(Cc2ccccc2)c1 (stereo unspecified)  33.7%
69. CN(Cc1cnn(C)c1)C(=O)NCc1cc(Br)cs1  34.95%
70. COCC(=O)N1CCc2nc(C)nc(NC(C)C)c2CC1  35.8%
71. O=C(Cc1ccccn1)N1CC[C@]2(C[C@@H](Oc3ncccc3F)CO2)C1  35.8%
72. CN(Cc1cccc2cccnc12)C1CCS(=O)(=O)C1 (stereo unspecified)  36%
73. O=C(O)C1CCCN(c2nc3c(-c4ccccc4)csc3c(=O)[nH]2)C1 (stereo unspecified)  36.6%
74. Cc1cc2c(=O)n(CCSc3cnn[nH]3)cnc2s1  36.7%
75. c1ccc(CCNc2ncnc3c2CCN(Cc2c[nH]cn2)CC3)cc1  37.3%
76. Cc1nc(-c2cccc(N3CCC(NC4CCOCC4)CC3)c2)cs1  37.7%
77. CC(=O)NCC(=O)N1CCc2nc(-c3ccccc3)nc(C)c2CC1  37.9%
78. Cc1nc(-c2ccc(F)cc2)nc2c1CCN(C(=O)CN(C)C)CC2  37.9%
79. Cc1cnc(CNc2ncc(C)c(-c3cnn(C)c3)n2)cn1  39.4%
80. Cc1ccc(CN2CCC3(CC2)C(=O)N(CC(C)C)CCN3C)o1  39.5%
81. Cn1ncc2c(NC3CCC(N)CC3)nc(C(C)(C)C)nc21 (stereo unspecified)  40.5%
82. Cc1nc2c(c(NCc3ccccc3)n1)CCN(C(=O)C1CCC1)CC2  42.3%
83. CC(C)c1nnc2sc(CC3CN(Cc4ccccc4)CCO3)nn12 (stereo unspecified)  42.8%
84. Cn1cc(S(=O)(=O)N2CCN(S(=O)(=O)c3ccc(Br)s3)CC2)cn1  43.2%
85. Cc1ccc(NC2CCN(C(=O)COc3cccnc3)CC2)nn1  44.6%
86. CC(C)N1CCOC(Cc2nn3c(Cc4ccccc4)nnc3s2)C1 (stereo unspecified)  45.5%
87. CCOC(=O)CC(C)Nc1nc(C(C)(C)C)nc2c1cnn2C (stereo unspecified)  46.4%
88. Cc1cnn(CC(C)NCc2csc(-c3cnn(C)c3)n2)c1 (stereo unspecified)  47.1%
89. Cc1ccc(C)c2c(C)c(C(=O)NCCCn3ccnn3)[nH]c12  47.2%
90. CCOCC(=O)N1CCC(Cc2nnc(SC)n2C)CC1  48%
91. COCC(=O)N1CCc2nc(NC(C)C)nc(NC(C)C)c2CC1  48.4%
92. Cc1nc2c(c(NC(C)C)n1)CCN(C(=O)c1ccno1)CC2  49.1%
93. Cn1ncc2c(N[C@H]3CCCC[C@@H]3O)nc(C(C)(C)C)nc21  50.1%
94. COc1ccc2c(c1)sc(=NC(=O)CSCC(=O)Nc1nccs1)n2C  51%
95. CCOC(=O)CNc1nc(C(C)(C)C)nc2c1cnn2C  51.3%
96. CSc1nnc(CC2CCN(C(=O)CCc3cccnc3)CC2)n1C  51.7%
97. Cc1ccccc1-c1csc2c(=O)[nH]c(N3CCCC(C(=O)O)C3)nc12 (stereo unspecified)  52.5%
98. Cn1ncc2c(N[C@@H]3CS(=O)(=O)C[C@H]3O)nc(C(C)(C)C)nc21  54.4%
99. Cc1nn(C)c2cn(C(C)C(=O)NCc3ccccn3)nc12 (stereo unspecified)  55.7%
100. Cc1nn(C)c2cn(C(C)C(=O)NCc3cccc(F)c3)nc12 (stereo unspecified)  58.2%
101. Cc1ccccc1-n1ncc(C(C)N)c1C (stereo unspecified)  58.4%
102. Cc1cnc(NCc2csc(C(C)C)n2)nc1-c1cnn(C)c1  58.5%
103. CCCc1nnc2sc(CC3CN(Cc4ccccc4)CCO3)nn12 (stereo unspecified)  59.2%
104. CC(=O)N1CCc2nc(-c3ccccc3)nc(NC(C)C)c2CC1  59.3%
105. Cc1cnc(NCc2cnn(C)c2)nc1-c1cnn(C)c1  61.2%
106. Cn1ncc2c(NC3CCCN(C(=O)C4CC4)C3)nc(C(C)(C)C)nc21 (stereo unspecified)  62.9%
107. CC(=O)N1CCc2nc(-c3ccc(F)cc3)nc(NC(C)C)c2CC1  64.7%
108. CSc1nnc(CC2CCN(C(=O)Cc3ccncc3)CC2)n1C  64.7%
109. c1ccc(-c2cccc(N3CCC(NCCc4cscn4)CC3)c2)cc1  69.9%
110. CC(C)Nc1nc(-c2ccccc2)nc2c1CCN(C(=O)CC#N)CC2  72%
111. CSc1nnc(CC2CCN(C(=O)COc3cccnc3)CC2)n1C  73%
112. CC(C)Nc1nc(-c2ccccc2)nc2c1CCN(C(=O)C1CC1)CC2  73.8%
113. c1cc(-c2cscn2)cc(N2CCC(NCCc3cccs3)CC2)c1  75.5%
114. O=C(NCC1CC1)C12CC(CN1Cc1nccs1)C2  82.2%
115. CCn1c(=NC(=O)CSCC(=O)Nc2nccs2)sc2ccccc21  88.1%
116. COC(=O)CCN(C)C(=O)c1csc(Cc2ccccc2F)n1  91.3%
